The results in this text go back to PubChem BioAssay (NCI).

The panel holds about 83,000 compounds, 20% with a hit somewhere; the sample as a whole holds those more often.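 Compound tested at a single concentration for 48 hours in 96-well plates; a percent growth value below 10 was scored as active.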 A number with no mark means an inactive call. The source made the active and inactive calls.

What all share (test): NCI-60 one-dose screen, 48 h (100 = growth as untreated, 0 = no growth, -100 = all killed)
Common to all, as to conditions: 10 µM unless noted

Experiment [1] relates to HCT-15 colon.
The test system of experiment [2] is HT29 colon.
Experiment [3] deals with SNB-75 CNS.
The test system of experiment [4] is SNB-19 CNS.
Experiment [5] has as its system U251 CNS.
The test system of experiment [6] is PC-3 prostate.
The test system of experiment [7] is SK-MEL-5 melanoma.
The subject of experiment [8] is UACC-62 melanoma.
The test system of experiment [9] is LOX IMVI melanoma.
The test system of experiment [10] is SK-MEL-28 melanoma.

Regarding `COc1c(O[C@@H]2OC(CO)[C@H](O)[C@H](O)C2O)cc2oc3cc(O)c(CC=C(C)C)c(O)c3c(=O)c2c1CC=C(C)C` (stereo not given in full), the growth was 97.9% in [1]; 93.6% in experiment [2]; 93.9% in [3]; 96.1% in experiment [4]; 77.9% in [5]; 73.8% in experiment [6]. Further, the growth is 97.8% in [7], 83.8% in experiment [8], 85.2% in experiment [9] and 106% in experiment [10].
As for `C#CCOc1cccc(Nc2ncnc3c(NC(=O)CCl)cccc23)c1`, the growth was -37.9% (active) in experiment [1]; -77.1% (active) in [2]; 74.8% in experiment [3]; 20.1% in experiment [4]; -69.2% (active) in experiment [5]; 2.88% (active) in [6]. Besides, the growth in [7] was -89.2% (active); in experiment [8], 21.8%; in experiment [9] it was -79.7% (active); in [10] it was 75%.
Consider `C=CCOC(=O)C1=C(C)N(CC)C(=O)N(CC)C1c1c(Cl)n(C)c2ccccc12` (stereo not given), for which the growth was 78.4% in experiment [1]; 82.3% in experiment [2]; 81.6% in experiment [3]; 75.6% in [4]; 88.3% in experiment [5]; 50.4% in experiment [6]. Moreover, the growth in [7] is 96.5%; in experiment [8], 59.4%; in experiment [9] it was 52.8%; in experiment [10], 99.2%.
On to `C=C(C[n+]1ccccc1)[C@@H]1CC[C@]2(C(=O)OC)CC[C@]3(C)[C@H](CC[C@@H]4[C@@]5(C)CCC(=O)C(C)(C)[C@@H]5CC[C@]43C)[C@@H]12`, for which the growth in experiment [1] is 104%; in experiment [2], 78%; in experiment [3], 83.9%; in experiment [4], 73.8%; in experiment [5], 82.8%; in experiment [6] it was 68%. For the same compound, the growth in experiment [7] was 80.2%; in experiment [8], 51.8%; in [9], 93.7%; in experiment [10], 69%.
Take `CCN1C(=O)N(CC)C2C1NN=c1s/c(=C3\C(=O)N(C)c4ccccc43)c(=O)n12` (stereo not given): the growth in [1] is 22.2%; in experiment [2], 11.5%; in experiment [3] it was -10.8% (active); in experiment [4], 37.2%; in experiment [5] it was 34.9%; in experiment [6], 35%. Besides, the growth in experiment [7] is 32.8%; in experiment [8], 29.1%; in experiment [9], 47.7%; in experiment [10], 52.6%.
Regarding `Cc1nn(-c2ccccc2)c(Oc2ccccc2)c1/C=N/NC(=O)Cn1c(=O)sc2ccccc21`, the growth in experiment [1] was 56.7%; in experiment [2], 46.8%; in [3] it was 48.6%; in experiment [4] it was 61.1%; in experiment [5] it was 51.3%; in [6] it was 44.5%. Moreover, the growth is -47.7% (active) in experiment [7], 52.1% in experiment [8], 48.7% in [9] and 87.5% in experiment [10].
For the compound `COc1cc2c(c(OC)c1OC)CCC(c1cccc(C(=O)Nc3ccccc3Br)c1)O2` (stereo not given), the growth was 92% in [1]; 82.4% in [2]; 65.8% in [3]; 90.1% in experiment [4]; 90.7% in experiment [5]; 76.1% in experiment [6]. The growth in experiment [7] was 86.3%; in experiment [8], 66.2%; in experiment [9], 90.2%; in experiment [10], 94.6%.
As for `O=C(N/N=C/c1ccccc1Cl)c1ccccc1Nc1ccnc(C(F)(F)F)c1`, the growth in experiment [1] is 10.4%; in [2], 3.22% (active); in experiment [3] it was -14.5% (active); in experiment [4] it was 17.1%; in experiment [5] it was 3.95% (active); in experiment [6] it was 2.99% (active). Further, the growth in experiment [7] was -50.7% (active); in experiment [8], -32.7% (active); in experiment [9], 4.1% (active); in experiment [10], 25.7%.
Turning to `CN1CCN(Cc2ccc(NC(=O)c3cncc(C#Cc4c(N)ncc5ccccc45)c3)cc2C(F)(F)F)CC1`, the growth in experiment [1] is -71.7% (active); in [2] it was -70.1% (active); in [3] it was -94.4% (active); in experiment [4], -82% (active); in experiment [5] it was -98.7% (active); in experiment [6], -57.8% (active). For the same compound, the growth in experiment [7] was -91.9% (active); in experiment [8], -93.8% (active); in experiment [9] it was -94.3% (active); in experiment [10] it was -83.2% (active).
For `Cc1ccc(S(=O)(=O)N(CCC(=O)O)c2ccccc2)cc1`, the growth in [1] is 102%; in experiment [2] it was 110%; in [3] it was 118%; in [4], 109%; in [5], 102%; in experiment [6], 101%. For the same compound, the growth in experiment [7] is 112%; in experiment [8] it was 104%; in experiment [9], 97.3%; in experiment [10], 119%.
For `COc1ccc(C(=O)/C=C/c2ccc(C)cc2)cc1S(N)(=O)=O`, the growth in experiment [1] is 22.8%; in experiment [2] it was 45.7%; in [3], 82.7%; in [4], 14.5%; in [5] it was 17.1%; in experiment [6], 50.4%. Also, the growth is 82.2% in [7], 61.2% in experiment [8], 28.8% in [9] and 98.1% in experiment [10].
Consider `CC1(C)C2=C(C(=O)N1Cc1ccccc1)C(c1ccco1)N(C(=O)C1CCC1)CCN2` (stereo not given), for which the growth in experiment [1] was 109%; in [2] it was 106%; in [3], 83.7%; in experiment [4] it was 98.9%; in experiment [5] it was 100%; in experiment [6], 95.2%. Further, the growth in experiment [7] was 105%; in experiment [8], 91.7%; in experiment [9] it was 96.8%; in experiment [10], 115%.
`C#Cc1cccc(Nc2nc(Cl)nc3cc(NC(=O)CCl)ccc23)c1`: the growth in experiment [1] is -77.7% (active); in [2], -37.8% (active); in experiment [3], -97.5% (active); in experiment [4], -77.1% (active); in experiment [5], -81.8% (active); in experiment [6] it was -85.6% (active). In addition, the growth in [7] is -90.9% (active); in experiment [8], -80.5% (active); in experiment [9], -77.3% (active); in [10], -94.4% (active).
